Screening data deposited in PubChem by National Center for Advancing Translational Sciences (NCATS).
SW480 rerep: A quantitative high throughput screen for small molecules that induce DNA re-replication in SW480 colon adenocarcinoma cells. SW480 DNA re-replication, Hoechst DNA content imaging, 48 h. Potency, µM (highest dose often 46.1 µM), actives largely listed as activators. actives 1.8% (n = 340,000). AID 624297, 2012; also: nearly all actives have a fitted effect of over 55% in size
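Hoechst fluorescence of nuclei (405 nm excitation, 500-530 nm emission) measured by plate-scanning imager after 48 hr compound exposure at 37 C; re-replication scored as increased number of nuclei with elevated intensity.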
KCNH2 3.1 inh: qHTS for Inhibitors of KCHN2 3.1: Mutant qHTS | actives 0.95% (n = 340,000) | AID 720553, 2013 | U2OS KCNH2 3.1, thallium flux FluxOr; active compounds read low | activity change, % (tested at about 1.8 µM) | Potassium voltage-gated channel subfamily H member 2, brain isoform KCNH2 3.1 (human);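 active = maximum activity change below -70%; inconclusive = maximum activity change from -70% to -50%; inactive = maximum activity change above -50%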;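 also: thallium influx rate constant from kinetic fluorescence after stimulation buffer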
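FluxOr-based Tl+ influx in U2OS cells transduced with KCNH2 3.1 virus; rate constants normalized to DMSO controls.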
MCF10A rerep: A quantitative high throughput screen for small molecules that induce DNA re-replication in MCF 10a normal breast cells; MCF 10A DNA re-replication, Hoechst nuclear intensity, 48 h; Potency, µM (highest dose often 46.1 µM), usual class: activators; actives 2.9% (n = 350,000); also: nearly all actives have a fitted effect of over 50% in size
KB-V1 cytotox: qHTS assay for MDR1-selective chemotherapeutics: Primary screen using the drug-selected MDR subline cells KB-V1. actives 3.4% (n = 400,000). KB-V1 MDR cells viability, CellTiter-Glo, 72 h. AID 1347076, 2019. Potency, µM (highest dose often 46.1 µM), usual class: cytotoxic; also: nearly all actives have a fitted effect of over 60% in size
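Readout: CellTiter-Glo luminescence, 10 min after addition. Cells: KB-V1 MDR subline, 72 h at 37 degrees C with compound. Analysis: corrected, normalized data fitted to concentration-effect curves.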
hERG WT inh: qHTS for Inhibitors of KCHN2 3.1: Wildtype qHTS; activity change, % at 1.84 µM; AID 720551, 2013; Voltage-gated inwardly rectifying potassium channel KCNH2 (Homo sapiens), Q12809; U2OS, BacMam KCNH2, thallium flux FluxOr; active compounds read low; actives 0.37% (n = 340,000);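 active = maximum activity change below -70%; inconclusive = maximum activity change between -70% and -50%; inactive = maximum activity change above -50%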
Target sequence (Q12809 whole entry, looked up): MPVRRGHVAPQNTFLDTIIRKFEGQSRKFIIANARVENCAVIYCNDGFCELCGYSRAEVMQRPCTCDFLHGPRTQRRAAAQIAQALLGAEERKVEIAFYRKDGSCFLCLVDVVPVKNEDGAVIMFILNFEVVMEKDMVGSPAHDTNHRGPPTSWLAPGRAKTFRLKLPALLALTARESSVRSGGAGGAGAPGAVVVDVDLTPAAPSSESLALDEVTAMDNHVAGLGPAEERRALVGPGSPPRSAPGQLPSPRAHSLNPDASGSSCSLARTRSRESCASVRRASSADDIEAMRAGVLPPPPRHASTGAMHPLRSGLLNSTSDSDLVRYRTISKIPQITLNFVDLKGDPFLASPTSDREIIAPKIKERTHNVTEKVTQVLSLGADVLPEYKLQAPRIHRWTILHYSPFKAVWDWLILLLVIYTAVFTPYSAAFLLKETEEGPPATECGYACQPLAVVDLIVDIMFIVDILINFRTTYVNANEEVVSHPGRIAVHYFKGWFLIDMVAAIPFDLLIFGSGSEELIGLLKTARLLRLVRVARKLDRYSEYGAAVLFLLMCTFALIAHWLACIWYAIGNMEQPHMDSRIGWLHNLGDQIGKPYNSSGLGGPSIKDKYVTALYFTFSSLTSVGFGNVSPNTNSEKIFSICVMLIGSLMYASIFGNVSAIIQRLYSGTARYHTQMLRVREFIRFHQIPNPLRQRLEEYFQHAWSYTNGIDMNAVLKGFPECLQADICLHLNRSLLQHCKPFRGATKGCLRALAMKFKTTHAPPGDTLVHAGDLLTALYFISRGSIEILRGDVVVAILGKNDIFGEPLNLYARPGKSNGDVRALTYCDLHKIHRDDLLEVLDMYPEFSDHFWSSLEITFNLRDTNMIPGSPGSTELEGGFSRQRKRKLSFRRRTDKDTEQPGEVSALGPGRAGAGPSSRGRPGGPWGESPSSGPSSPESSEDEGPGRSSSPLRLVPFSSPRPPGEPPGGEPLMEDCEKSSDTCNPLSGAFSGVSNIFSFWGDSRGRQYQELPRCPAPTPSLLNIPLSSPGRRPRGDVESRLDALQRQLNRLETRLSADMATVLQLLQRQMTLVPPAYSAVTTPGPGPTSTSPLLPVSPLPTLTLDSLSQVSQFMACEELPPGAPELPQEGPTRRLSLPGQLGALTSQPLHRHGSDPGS
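U2OS cells were transduced with wild-type KCNH2 virus (2.03 x 10^8 / mL) for 4 h at room temperature, then cultured overnight at 37 C. Thallium flux was read with FluxOr dye. Rate constants were normalized to DMSO controls.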
KB-3-1 cytotox: qHTS assay for MDR1-selective chemotherapeutics: Primary screen using the parental adenocarcinoma cell KB-3-1; AID 1347075, 2019; actives 1.4% (n = 400,000); Potency, µM (doses to about 46.1 µM), most hits filed as cytotoxic; KB-3-1 viability, CellTiter-Glo ATP luminescence, 72 h; also: nearly all actives have a fitted effect of over 60% in size
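Here the drug-naive KB-3-1 line serves as comparator for MDR sub-line selectivity; cells received compound titrations, 72 h at 37 °C, then CellTiter-Glo readout.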
A number is an active result; . = inactive; ? = inconclusive; / = no result given. A selection: hits, their analogues and other compounds. The true share with any hit is near 7.6%. Unless noted, calls follow the shape of the dose curve; as a rule, active = well fitted curve in the direction sought with a large enough effect; inconclusive = small, poorly fitted or top-dose-only effect, or another doubt; inactive = no such curve, though single readings can be large; an effect the other way counts as inactive or inconclusive.

SMILES | SW480 rerep | KCNH2 3.1 inh | MCF10A rerep | KB-V1 cytotox | hERG WT inh | KB-3-1 cytotox
C=CCN(CC=C)C(=S)NC(=O)c1ccc(OC)cc1 | . | . | . | 16µM | . | .
O=S(=O)(c1ccc(NC(=S)NCCC(c2ccccc2)c2ccccc2)cc1)N1CCOCC1 | ? | . | 5.17µM | ? | . | ?
C=C1C=C(C(F)F)n2ncc(C(=O)N3CCCCC3)c2N1 | / | / | / | . | / | ?
C=CCc1c(O)c(CC)cc2c(C)cc(=O)oc12 | 12µM | . | . | . | . | .
COc1ccc(CNC(=O)C2Cc3c(-c4ccccc4)ccnc3O2)cc1OC (stereo unspecified) | / | / | / | ? | / | .
Cc1ccc(N(CC(=O)N/N=C/c2cc(C)n(-c3ccccc3)c2C)S(C)(=O)=O)c(C)c1 | . | . | . | . | . | .
COc1ccccc1-c1noc2c1C(=O)N(Cc1cn(C3CCCC3)nn1)CC2 | / | / | / | . | / | .
N=C1S/C(=C\c2ccccc2F)C(=O)N1c1ccc(F)cc1 | . | . | . | . | / | .
CCOC(=O)c1c(C)c(C(=O)N2CCN(c3ccc(F)cc3)CC2)c(C)n1C | . | . | ? | . | . | .
CCCCCN(C(=O)CCC(=O)OCc1ccc(C(C)(C)C)cc1)c1c(N)n(CCCC)c(=O)[nH]c1=O | . | / | 21µM | . | . | .
COc1ccc(-c2ccc3oc(-c4ccc(OC)cc4)c(-c4ccc(OC)cc4)c3c2)cc1 | . | . | . | . | . | .
OCCNc1nc(-c2ccccc2)c2ccccc2n1 | ? | . | ? | . | . | .
COc1ccccc1N1CCN(C(=O)c2oc3ccccc3c2NC(=O)C(C)Oc2ccccc2)CC1 (stereo unspecified) | / | / | / | . | / | ?
O=c1cc(-c2ccccc2)oc2ccc(O)cc12 | . | . | . | 5.8µM | . | .
O=[N+]([O-])c1ccc(/C=C/c2nc3ccc([N+](=O)[O-])cc3[nH]2)cc1 | . | . | . | 3.66µM | . | .
CCNC(=O)c1cc2c(=O)n3cccc(C)c3nc2n(Cc2ccc(C)cc2)c1=N | 2.1µM | . | ? | ? | . | ?
CCN(CC)c1ccc(/C=N/NC(=S)NCc2ccccc2)cc1 | ? | . | 20.6µM | . | . | .
Cc1nc2c(o1)C(=O)c1ccccc1C2=Nc1ccccc1 | 4.1µM | . | 6.5µM | 3.3µM | . | 4.6µM
Cc1cnc2ccc3ccccc3c2c1C | / | / | / | . | / | 5.17µM
Cc1ccc(-n2c(CNc3ccc(F)cc3)nnc2SCC(N)=O)cc1 | . | . | . | . | . | .
Cc1nc2sccn2c1-c1csc(NCc2ccccc2)n1 | . | . | . | 13µM | . | ?
CCCNC(=O)C1(C)CCN1C(=O)c1ccccc1CCc1ccccc1 (stereo unspecified) | / | / | / | . | / | .
Cc1cc(NC(=O)C(C)(C)C)cc(-c2nc3ncccc3o2)c1O | / | / | / | . | / | .
C(=Nn1cnnc1)c1ccc2c(c1)CCC2 | / | . | / | ? | . | 16µM
COc1cccc2sc3cc(NCCCN4CCOCC4)ccc3c(=O)c12 | . | . | 18µM | . | . | .
SMILES | SW480 rerep | KCNH2 3.1 inh | MCF10A rerep | KB-V1 cytotox | hERG WT inh | KB-3-1 cytotox
COc1ccc(N2CCN(C3C(=O)Nc4ccccc4-n4nnnc43)CC2)cc1 (stereo unspecified) | / | / | / | ? | / | .
Cc1ccc(NC(=O)CSc2nnc(COc3ccc(C#N)cc3)n2-c2ccccc2)cc1C | . | -71 | . | ? | . | .
CCCCC(=O)NC(=S)NNC(=O)c1ccc(OC)cc1 | . | . | . | ? | . | 23µM
O=C(c1ccccc1F)N1CCN(c2ccc([N+](=O)[O-])c3ncccc23)CC1 | . | . | . | . | . | .
O=C(NCCC1=CCCCC1)C(=O)NCC(c1ccco1)N1CCN(c2ccc(F)cc2)CC1 (stereo unspecified) | . | . | . | 2.6µM | . | .
COc1ccc(CN2C[C@H]3CCCN3c3cc(Br)ccc3S2(=O)=O)cc1 | 1.6µM | . | 1.2µM | ? | . | 1.8µM
CCOC(=O)C1CCN(C(c2cccc(F)c2)c2c(O)cc(C)n(Cc3ccco3)c2=O)CC1 (stereo unspecified) | / | / | / | . | / | .
Cn1ncc(C#N)c1/N=C/N1CCCC1 | . | . | . | . | . | .
COc1ccc(-c2cc3c(nn2)-c2ccccc2C3=O)cc1 | . | . | . | 7.3µM | . | ?
O=C(Nc1ccccc1N1CCOCC1)c1cc(-c2ccco2)nc2ccccc12 | . | . | ? | ? | . | ?
O=C(Nc1ccc(Br)cn1)c1cnn2c1NC(=C1CC1)C=C2C(F)F | / | / | / | . | / | ?
COc1ccccc1NC(=S)NC(=O)c1c(-c2ccccc2Cl)noc1C | . | . | . | . | / | .
Cc1ccccc1N=C1NC(=O)/C(=C/c2cccn2C)S1 | ? | . | ? | 7.31µM | . | ?
COc1ccccc1/C=C1\S/C(=N/NC(=O)c2cccc(Br)c2)NC1=O | . | . | 10.3µM | ? | . | 8.2µM
CCOC(=O)CC1C(=O)NCCN1S(=O)(=O)c1ccc(Br)cc1 (stereo unspecified) | . | . | . | . | . | .
O=C(CN(C(=O)c1ccc(Cl)cc1)C1CCCCC1)Nc1ccc(Cl)c([N+](=O)[O-])c1 | ? | . | . | 14.6µM | . | .
CCC(C)[C@H](NC(=O)[C@@H]1CSC2c3ccccc3C(=O)N21)C(=O)NCc1ccncc1 (stereo partly specified) | . | . | . | . | . | .
CCOC(=O)C1CCN(S(=O)(=O)c2ccc3c(c2)NC(=O)CS3)CC1 | ? | . | . | . | . | .
COC(=O)C(Cc1c[nH]c2ccccc12)NC(=O)CNC(C)=O (stereo unspecified) | . | . | . | ? | . | .
COc1ccc2nc(NCc3ccccc3)[nH]c2c1 | 15µM | . | 18µM | ? | . | 9.2µM
COc1ccccc1CCC(=O)OCC(=O)Nc1c(C)nn(-c2ccccc2)c1C | . | . | . | . | . | .
Cc1nn(C)cc1C(C(=O)NC1CCCCC1)N(C(=O)Cn1nnc2ccccc21)c1ccc(F)cc1 (stereo unspecified) | ? | . | 26µM | . | . | .
Cc1cccc(N=C2NC(=O)/C(=C/c3cccs3)S2)c1 | . | . | ? | . | . | .
CC(C)(O)C(=O)NNC(=S)Nc1cccc(C(F)(F)F)c1 | . | -93.8 | . | . | . | .
